# Laboratory results published in PubChem BioAssay (NCATS).
# Results filed as inconclusive are left out. Entries that show only a call come without a potency. Activity calls are given as the source filed them. Calls follow the shape of the dose curve; as a rule, active = well fitted inhibition curve with a large enough effect; inconclusive = small, poorly fitted or top-dose-only effect; inactive = flat fitted curve, though single readings scatter.
# System: MKL-1
# Experiment: qHTS assay to identify novel small-molecules to repurpose for Merkel cell carcinoma treatment (AID 1296009); also: nearly all actives have a fitted effect of over 60% in size
# Conditions: MCC and control cell lines, CellTiter-Glo viability, 72 h; series mostly up to 46 µM
# In short: (§1)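 qHTS format: cells treated with library compounds in DMSO across 8 (NPC) or 11 (MIPE) concentrations. Readout after 72 hr at 37 degree celsius was CellTiter-Glo luminescence.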
# Potency is read from the fitted curve at half-maximal effect.
row,Compound,Potency
1,CCC(CC)(CC(=O)Nc1cccc(/C=C/c2nc(C3CCC3)cs2)c1)C(=O)O,inactive
2,CO[C@H]1C=CO[C@@]2(C)Oc3c(C)c(O)c4c(O)c(c(/C=N/N5CCN(C)CC5)c(O)c4c3C2=O)NC(=O)/C(C)=C\C=C[C@H](C)[C@H](O)[C@@H](C)[C@@H](O)[C@@H](C)[C@H](OC(C)=O)[C@@H]1C,21.1 µM (active)
3,CC[C@H](c1ccc(O)cc1)[C@@H](CC)c1ccc(O)cc1,inactive
4,C[C@@]12C(=O)OC(=O)[C@]1(C)C1CCC2O1,3.76 µM (active)
5,O=C(Oc1cccc2cccnc12)c1ccccc1,inactive
6,CCCCC(CC)CN1CN(CC(CC)CCCC)CC(C)(N)C1 (configuration not stated),inactive
7,CCCCc1cc2ccccc2c(OCCN(C)C)n1,inactive
8,CN(CCCN1c2ccccc2CCc2ccccc21)CC(=O)c1ccc(Cl)cc1,inactive
9,Nc1nc(Cl)nc2c1ncn2[C@@H]1O[C@H](CO)[C@@H](O)[C@@H]1F,0.119 µM (active)
10,O=[N+]([O-])c1ccc(/C=N\O)o1,18.8 µM (active)
11,CCO[C@@H]1O[C@H](C(COCc2ccccc2)OCc2ccccc2)[C@H](OCc2ccccc2)[C@H]1O (some centres not stated),inactive
12,CC(C)n1c(/C=C/[C@@H](O)C[C@@H](O)CC(=O)O)c(-c2ccc(F)cc2)c2ccccc21,13.3 µM (active)
13,c1ccc(CC2=NCCN2)cc1,inactive

# System: MKL-2
# Experiment: as above
# Conditions: MCC and control cell lines, CellTiter-Glo viability, 72 h; series mostly up to 46 µM
# In short: as §1
row,Compound,Potency
1,CN(C)CCOC(=O)C(c1ccccc1)C1(O)CCCC1 (configuration not stated),inactive
2,CCCCCCCCCCCCSCCOCCO,inactive
3,C[C@H]1[C@H]2CC[C@H]3[C@@H]4CC=C5C[C@@H](N(C)C)CC[C@]5(C)[C@H]4CC[C@]23CN1C,inactive
4,CCc1ccc(C(=O)C(C)CN2CCCCC2)cc1 (configuration not stated),11.9 µM (active)
5,Cc1ccc2c(Br)cc(Br)c(O)c2n1,5.96 µM (active)
6,CCCCCCCCNC(C)C(O)c1ccc(SC(C)C)cc1 (configuration not stated),18.8 µM (active)
7,CNCCCCOc1ccccc1Cc1ccccc1,18.8 µM (active)
8,Cc1c[nH]c2ccccc12,inactive
9,CCOC(=O)c1c(N)sc2c1CCN(Cc1ccccc1)C2,3.76 µM (active)

# System: UISO
# Experiment: as above
# Conditions: MCC and control cell lines, CellTiter-Glo viability, 72 h; series mostly up to 46 µM
# In short: as §1
row,Compound,Potency
1,CCC(CC)(CC(=O)Nc1cccc(/C=C/c2nc(C3CCC3)cs2)c1)C(=O)O,inactive
2,O=C1OC(CN2CCOCC2)CN1/N=C/c1ccc([N+](=O)[O-])o1 (configuration not stated),inactive
3,CN(C)CCOC(=O)C(c1ccccc1)C1(O)CCCC1 (configuration not stated),inactive
4,C[C@@]12C(=O)OC(=O)[C@]1(C)C1CCC2O1,2.66 µM (active)
5,CCCCCCCCCCCCSCCOCCO,inactive
6,C[C@H]1[C@H]2CC[C@H]3[C@@H]4CC=C5C[C@@H](N(C)C)CC[C@]5(C)[C@H]4CC[C@]23CN1C,inactive
7,C#C[C@]1(OC(C)=O)CC[C@H]2[C@@H]3CCC4=C/C(=N/O)CC[C@@H]4[C@H]3CC[C@@]21CC,29.9 µM (active)
8,CCc1ccc(C(=O)C(C)CN2CCCCC2)cc1 (configuration not stated),inactive
9,O=C1C(CCS(=O)c2ccccc2)C(=O)N(c2ccccc2)N1c1ccccc1 (configuration not stated),inactive
10,NCCNc1cccc2ccccc12,inactive
11,Cc1c[nH]c2ccccc12,inactive
12,Oc1c(Cl)cc(Cl)c(Cl)c1Cc1c(O)c(Cl)cc(Cl)c1Cl,11.9 µM (active)
13,CC(C)n1c(/C=C/[C@@H](O)C[C@@H](O)CC(=O)O)c(-c2ccc(F)cc2)c2ccccc21,3.35 µM (active)
14,c1ccc(CC2=NCCN2)cc1,inactive

# System: WaGa
# Experiment: as above
# Conditions: MCC and control cell lines, CellTiter-Glo viability, 72 h; series mostly up to 46 µM
# In short: as §1
row,Compound,Potency
1,O=C1OC(CN2CCOCC2)CN1/N=C/c1ccc([N+](=O)[O-])o1 (configuration not stated),inactive
2,CCCCCCCCCCCCSCCOCCO,inactive
3,C[C@H]1[C@H]2CC[C@H]3[C@@H]4CC=C5C[C@@H](N(C)C)CC[C@]5(C)[C@H]4CC[C@]23CN1C,inactive
4,CCCCC(CC)CN1CN(CC(CC)CCCC)CC(C)(N)C1 (configuration not stated),inactive
5,CCCCc1cc2ccccc2c(OCCN(C)C)n1,21.1 µM (active)
6,Nc1nc(Cl)nc2c1ncn2[C@@H]1O[C@H](CO)[C@@H](O)[C@@H]1F,0.0944 µM (active)
7,O=C1C(CCS(=O)c2ccccc2)C(=O)N(c2ccccc2)N1c1ccccc1 (configuration not stated),inactive
8,CCCCCCCCCCCCOCCOCCOCCOCCOCCOCCOCCOCCOCCO,21.1 µM (active)
9,O=C(Nc1ncc([N+](=O)[O-])s1)c1cccs1,26.6 µM (active)
10,Cc1ccc2c(Br)cc(Br)c(O)c2n1,9.44 µM (active)
11,CNCCCCOc1ccccc1Cc1ccccc1,18.8 µM (active)
12,O=[N+]([O-])c1ccc(/C=N\O)o1,23.7 µM (active)
13,CCO[C@@H]1O[C@H](C(COCc2ccccc2)OCc2ccccc2)[C@H](OCc2ccccc2)[C@H]1O (some centres not stated),26.6 µM (active)
14,Oc1c(Cl)cc(Cl)c(Cl)c1Cc1c(O)c(Cl)cc(Cl)c1Cl,23.7 µM (active)
15,CCOC(=O)c1c(N)sc2c1CCN(Cc1ccccc1)C2,21.1 µM (active)
16,O=c1[nH]c(=O)n([C@H]2C[C@H](O)[C@@H](CO)O2)cc1F,0.0335 µM (active)
